Where “and” joins values, the source holds several entries; their conditions need not be identical. Equal values may be shown once. Hit rate of the full screen: of about 5,500 compounds, about 2,000 (36%) were called active. Not shown: some 18% with an inconclusive outcome. No stated cut-off is given here; in the data, active means normalized growth mostly below about 0.91 (no sharp cut-off); inconclusive means no clear call, values can overlap the other calls; inactive means mostly above about 0.92. The list shows a part of the results.
Assay: chemical genetic growth profiling, strain panel (AID 1159580);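 further: tested at 20 µM; growth read once vehicle control cultures reached saturation at 30 °C; 1 = growth at the plate median or of vehicle wells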
Settings: S. cerevisiae deletion strains, growth OD

Measured: normalized growth

O=C1c2c(O)ccc(O)c2C(=O)c2c(NCCNCCO)ccc(NCCNCCO)c21
active: locus YKL068W, stronger effect = lower value 1.06 [resistant] | locus YKL160W, strain elf1, stronger effect = lower value 0.858 | locus YKR001C, strain vps1, stronger effect = lower value 0.74 | locus YLL001W, strain dnm1, stronger effect = lower value 0.727 | locus YLL026W, stronger effect = lower value 0.914 | locus YLR027C, strain aat2, stronger effect = lower value 0.855 | locus YLR113W, strain HOG1, stronger effect = lower value 0.828 | locus YLR221C, strain rsa3, stronger effect = lower value 0.865 | locus YLR262C, strain YPT6 (second series), stronger effect = lower value 0.443 | locus YLR268W, strain sec22, stronger effect = lower value 0.857 | locus YLR320W, strain mms22, stronger effect = lower value 0.248 | locus YLR342W, strain FKS1, stronger effect = lower value 0.83 | locus YLR370C, strain arc18, stronger effect = lower value 0.28 | locus YLR384C, strain iki3, stronger effect = lower value 0.745 | locus YML032C, strain rad52, stronger effect = lower value 0.19 | locus YML120C, strain ndi1, stronger effect = lower value 0.878 | locus YMR058W, strain fet3, stronger effect = lower value 0.396 | locus YMR078C, strain ctf18, stronger effect = lower value 0.429 | locus YMR231W, strain pep5, stronger effect = lower value 0.174 | locus YMR307W, strain GAS1, stronger effect = lower value 0.562 and 0.648 | locus YNL071W, strain lat1, stronger effect = lower value 1.12 [resistant] | locus YNL183C, strain NPR1, stronger effect = lower value 0.815 | locus YNL209W, strain ssb2, stronger effect = lower value 0.825 | locus YNL224C, strain SQS1, stronger effect = lower value 1.08 [resistant] | locus YNL248C, strain rpa49, stronger effect = lower value 0.678 | locus YNL250W, strain rad50, stronger effect = lower value 0.181 | locus YNR049C, strain mso1, stronger effect = lower value 0.912 | locus YNR052C, strain pop2, stronger effect = lower value 0.69 | locus YOL006C, strain TOP1, stronger effect = lower value 0.424 | locus YOR001W, strain rrp6, stronger effect = lower value 0.681 | locus YOR070C, strain gyp1, stronger effect = lower value 0.734 | locus YOR080W, strain dia2, stronger effect = lower value 0.447 | locus YOR083W, strain WHI5, stronger effect = lower value 0.726 | locus YOR106W, strain vam3, stronger effect = lower value 0.363 | locus YOR184W, strain ser1, stronger effect = lower value 0.802 | locus YOR270C, strain vph1, stronger effect = lower value 0.327 | locus YOR290C, strain snf2, stronger effect = lower value 0.653 | locus YPL051W, strain arl3, stronger effect = lower value 0.869 | locus YPL055C, strain LGE1, stronger effect = lower value 0.868
inactive: locus YJR066W, strain TOR1, stronger effect = lower value 0.85 | locus YJR075W, strain HOC1, stronger effect = lower value 0.968 | locus YKL009W, strain mrt4, stronger effect = lower value 0.925 | locus YKL085W, strain MDH1 (second series), stronger effect = lower value 1.05 | locus YKL085W, strain MDH1, stronger effect = lower value 1.05 | locus YKL190W, strain CNB1, stronger effect = lower value 0.998 | locus YKR026C, strain gcn3, stronger effect = lower value 1.04 | locus YKR091W, strain srl3, stronger effect = lower value 1.01 | locus YLL041C, strain sdh2, stronger effect = lower value 1.01 | locus YLR039C, strain RIC1, stronger effect = lower value 0.707 | locus YLR058C, strain SHM2, stronger effect = lower value 1.02 | locus YLR102C, strain apc9, stronger effect = lower value 1.06 | locus YLR258W, strain gsy2, stronger effect = lower value 0.94 | locus YLR262C, strain YPT6, stronger effect = lower value 0.711 | locus YLR330W, strain CHS5, stronger effect = lower value 1.03 | locus YLR342W, strain FKS1 (second series), stronger effect = lower value 0.871 | locus YLR357W, strain rsc2, stronger effect = lower value 0.976 | locus YLR371W, strain rom2, stronger effect = lower value 1.01 | locus YLR418C, strain cdc73, stronger effect = lower value 1.02 | locus YML016C, strain PPZ1, stronger effect = lower value 1.03 | locus YML124C, strain tub3, stronger effect = lower value 1.05 | locus YMR125W, strain sto1, stronger effect = lower value 0.982 | locus YMR129W, stronger effect = lower value 0.941 | locus YMR205C, strain PFK2, stronger effect = lower value 0.975 | locus YMR223W, strain ubp8, stronger effect = lower value 0.91 | locus YMR263W, strain SAP30, stronger effect = lower value 0.954 and 1.02 | locus YNL067W, strain RPL9B, stronger effect = lower value 0.976 | locus YNL128W, strain TEP1, stronger effect = lower value 1.07 | locus YNL175C, strain NOP13, stronger effect = lower value 1.07 | locus YNL197C, strain WHI3, stronger effect = lower value 1.06 | locus YNL233W, strain BNI4, stronger effect = lower value 0.966 | locus YNL271C, strain bni1, stronger effect = lower value 0.944 | locus YNL298W, strain CLA4, stronger effect = lower value 0.989 | locus YNL307C, strain MCK1, stronger effect = lower value 1.08 | locus YNL322C, strain KRE1 (second series), stronger effect = lower value 0.933 | locus YNL322C, strain KRE1, stronger effect = lower value 1.01 | locus YOL012C, strain htz1 0.838 | locus YOL147C, strain pex11, stronger effect = lower value 1.07 | locus YOR061W, strain CKA2, stronger effect = lower value 1.01 | locus YOR069W, strain VPS5, stronger effect = lower value 1.02 | locus YOR083W, strain WHI5 (second series), stronger effect = lower value 1 | locus YOR136W, strain idh2, stronger effect = lower value 1.01 | locus YOR144C, strain elg1, stronger effect = lower value 0.984 | locus YOR231W, strain MKK1, stronger effect = lower value 0.927 | locus YOR265W, strain rbl2, stronger effect = lower value 0.932 | locus YOR316C, strain cot1, stronger effect = lower value 1.06 | locus YPL078C, strain atp4, stronger effect = lower value 0.974 | locus YPL106C, strain sse1, stronger effect = lower value 1.07 | locus YPL240C, strain hsp82, stronger effect = lower value 1.03 | locus YPL241C, strain CIN2, stronger effect = lower value 1.04 | locus YPL256C, strain CLN2, stronger effect = lower value 0.959 | locus YPR119W, strain clb2, stronger effect = lower value 1.05 | locus YPR141C, strain kar3, stronger effect = lower value 1.05 | locus YPR163C, strain tif3, stronger effect = lower value 1.03 | locus YPR167C, strain met16, stronger effect = lower value 0.993 | strain wtn01, stronger effect = lower value 0.963

— PubChem BioAssay AID1159580 (chemical genetic matrix, 2015)
